# Measured values taken from PubChem BioAssay (NCATS).
# Results filed as inconclusive are left out. A call without a number means that no potency is given here. Activity calls are given as the source filed them. Calls come from the whole dose curve; as a rule, active = well fitted inhibition curve with a large enough effect; inconclusive = small, poorly fitted or top-dose-only effect; inactive = flat fitted curve, though single readings scatter.
# Target: Luciferin 4-monooxygenase (Photinus pyralis) (UniProt P08659)
# Sequence (P08659 whole entry, looked up): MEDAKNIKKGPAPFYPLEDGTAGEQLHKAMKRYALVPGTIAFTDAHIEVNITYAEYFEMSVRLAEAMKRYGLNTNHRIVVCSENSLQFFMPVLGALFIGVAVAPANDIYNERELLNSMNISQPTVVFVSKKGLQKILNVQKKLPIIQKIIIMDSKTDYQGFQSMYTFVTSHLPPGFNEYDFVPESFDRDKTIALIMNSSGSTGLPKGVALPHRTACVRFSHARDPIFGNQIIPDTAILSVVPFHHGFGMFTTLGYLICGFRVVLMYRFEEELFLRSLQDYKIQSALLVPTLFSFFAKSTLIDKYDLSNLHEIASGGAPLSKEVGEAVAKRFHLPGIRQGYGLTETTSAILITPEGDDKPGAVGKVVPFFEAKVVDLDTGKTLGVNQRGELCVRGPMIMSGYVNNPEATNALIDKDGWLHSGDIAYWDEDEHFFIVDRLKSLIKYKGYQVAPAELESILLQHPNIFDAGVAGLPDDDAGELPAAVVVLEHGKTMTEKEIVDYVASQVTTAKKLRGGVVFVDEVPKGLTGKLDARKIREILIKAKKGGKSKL
# Experiment: Biochemical firefly luciferase enzyme assay for NPC (AID 624030);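 note: purified P. pyralis luciferase at 10 nM with luciferin and ATP substrate; nearly all actives have a fitted effect of over 70% in size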
# Conditions: purified P. pyralis luciferase, luminescence, 5 min; series mostly up to 58.6 µM
# Summary of the method: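 Purified P. pyralis luciferase at 10 nM in 50 mM Tris Acetate (final), luminescence read within 5 minutes of enzyme addition to compounds. Activity normalised to PTC124 versus DMSO; concentration-response curves classed by r2, magnitude and activity.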
row,Structure (SMILES),Potency
1,CN1[C@@H]2CC[C@H]1CC(OC(=O)C(CO)c1ccccc1)C2 (stereo partly specified),inactive
2,CC1[C@H]2Cc3ccc(O)cc3[C@]1(C)CCN2C (stereo partly specified),inactive
3,CCC1CC2CC3c4[nH]c5ccc(OC)cc5c4CCN(C2)C13 (stereo unspecified),inactive
4,C#C[C@]1(OC(=O)CCCCCC)CC[C@H]2C3CCC4=CC(=O)CC[C@@H]4[C@H]3CC[C@@]21C (stereo partly specified),inactive
5,CCc1cc(OC)c(CC(C)N)cc1OC (stereo unspecified),inactive
6,O=C1[O][Sb-]23[O]C(=O)C([O]2)C2[O][Sb-]4([O]C(=O)C([O]4)C1[O]3)[O]C2=O,inactive
7,CC(C)[C@@]1(NC(=O)[C@H]2C[C@H]3c4cccc5[nH]cc(c45)C[C@@H]3N(C)C2)O[C@]2(O)[C@H]3CCCN3C(=O)CN2C1=O (tested in a mixture with another compound),inactive
8,COc1ccc2c3c1OC1[C@H](O)CCC4[C@@H](C2)N(C)CC[C@]314 (stereo partly specified),inactive
9,C[C@]12CCC(=O)C=C1CC[C@H]1C2CC[C@@]2(C)[C@@H]1CC[C@]2(C)O (stereo partly specified),inactive
10,O=[N+]([O-])NC1=NCCN1Cc1ccc(Cl)nc1,inactive
11,CC1[C@H]2Cc3ccc(O)cc3[C@]1(C)CCN2CCc1ccccc1 (stereo partly specified),inactive
12,COc1cc(CC(C)N)c(OC)cc1C (stereo unspecified),inactive
13,CCC(=O)OC1[C@@H](N2CCCCC2)C[C@H]2[C@@H]3CC[C@H]4C[C@H](OC(C)=O)[C@@H](N5CCCCC5)C[C@]4(C)[C@H]3CC[C@]12C (stereo partly specified),inactive
14,Clc1ccc([C@H]2CC3CCC2N3)cn1 (stereo partly specified),inactive
15,COc1cc(CCN)c(OC)cc1Br,inactive
16,C=C/C=C/CC1=C(C)[C@@H](OC(=O)[C@@H]2[C@@H](/C=C(\C)C(=O)OC)C2(C)C)CC1=O (tested in a mixture with another compound),inactive
